# Assay results: PubChem BioAssay (EPA / NIEHS)
# Results filed as inconclusive are left out. The source made the active and inactive calls. How the source made its calls: active means hit-call score of the fitted dose curve at least 0.9, where 1 is the maximum; inconclusive means response in the unintended direction; inactive means score below 0.9.
# Biological target: Estrogen receptor beta (Homo sapiens) (UniProt Q92731)
# Assay: OT_ER_ERbERb_0480: Odyssey Thera (OT) 8-hour HEK293T Protein-Complementation Assay for Estrogen Receptor-beta/-beta Homodimer (AID 2283357);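 further: active means signal gain over DMSO baseline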
# Outline: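 Cells (HEK293T, stable ER-beta LBD PCA pair) are treated 8 hours, fixed and Draq5-stained; signal is fluorescence intensity increase relative to vehicle, fitted in the gain direction.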
# Sequence of Estrogen receptor beta (Homo sapiens) (Q92731 whole entry, looked up): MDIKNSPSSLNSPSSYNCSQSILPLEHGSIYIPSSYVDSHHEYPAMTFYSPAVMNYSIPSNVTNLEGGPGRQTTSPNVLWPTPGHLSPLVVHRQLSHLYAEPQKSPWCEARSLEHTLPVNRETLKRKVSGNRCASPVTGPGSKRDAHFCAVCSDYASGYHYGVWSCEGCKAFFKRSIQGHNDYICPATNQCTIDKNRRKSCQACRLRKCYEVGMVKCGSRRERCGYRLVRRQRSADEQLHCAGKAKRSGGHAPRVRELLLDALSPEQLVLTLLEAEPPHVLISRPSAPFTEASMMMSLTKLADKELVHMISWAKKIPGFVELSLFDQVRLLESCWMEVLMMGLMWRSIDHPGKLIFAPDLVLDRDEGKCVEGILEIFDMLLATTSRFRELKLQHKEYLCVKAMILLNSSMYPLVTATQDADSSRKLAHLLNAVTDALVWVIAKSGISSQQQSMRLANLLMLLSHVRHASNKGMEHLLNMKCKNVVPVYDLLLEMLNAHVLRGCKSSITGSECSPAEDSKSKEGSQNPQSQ
SMILES,outcome,AC50
Cc1ccc(S(=O)(=O)Oc2ccc(N=Nc3ccc(-c4ccc(N=Nc5c(O)ccc6cc(S(=O)(=O)O)cc(S(=O)(=O)O)c56)c(C)c4)cc3C)cc2)cc1,inactive,
CCOc1ccccc1O,inactive,
[O-]n1ccccc1=S.[O-]n1ccccc1=S.[Zn+2],inactive,
C=C1CC[C@H](O)C/C1=C/C=C1\CCC[C@]2(C)[C@@H]([C@H](C)/C=C/[C@H](C)C(C)C)CC[C@@H]12,inactive,
CCCCOC(=O)CCCCCCCC(=O)OCCCC,inactive,
O=C(CC(=O)c1ccccc1)c1ccccc1,inactive,
CCCCCCCCC=CCCCCCCCC1=NCCN1CCO,inactive,
Nc1ccc(N)c2c1C(=O)c1ccccc1C2=O,inactive,
Cc1cc(S(=O)(=O)O)ccc1N=Nc1c(O)ccc2ccccc12,inactive,
OCc1cccc(Oc2ccccc2)c1,,47.7 µM (active)
CC(CN=Cc1ccccc1O)N=Cc1ccccc1O (stereo not given),inactive,
CC1CCC(C(C)C)C(O)C1 (stereo not given),inactive,
CN(C)c1cccc(O)c1,inactive,
CCC(=O)O[C@@H]1C[C@H]2CC[C@]1(C)C2(C)C,inactive,
CCCCCCCCCC(=O)OC,inactive,
Nc1ccc2cc(S(=O)(=O)O)cc(O)c2c1N=Nc1ccccc1C(F)(F)F,inactive,
COc1ccc(N=Nc2cc(C)c(N=Nc3ccc(S(=O)(=O)O)cc3)cc2OC)cc1,inactive,
CC(C)Nc1nc(N)nc(Cl)n1,inactive,
C#CC(C)(O)CC(C)C (stereo not given),inactive,
CCCCCCC(C)(C)S,inactive,
OC[C@H]1O[C@@H]2O[C@H]3[C@H](O)[C@@H](O)[C@@H](O[C@H]4[C@H](O)[C@@H](O)[C@@H](O[C@H]5[C@H](O)[C@@H](O)[C@@H](O[C@H]6[C@H](O)[C@@H](O)[C@@H](O[C@H]7[C@H](O)[C@@H](O)[C@@H](O[C@H]8[C@H](O)[C@@H](O)[C@@H](O[C@H]9[C@H](O)[C@@H](O)[C@@H](O[C@H]1[C@H](O)[C@H]2O)O[C@@H]9CO)O[C@@H]8CO)O[C@@H]7CO)O[C@@H]6CO)O[C@@H]5CO)O[C@@H]4CO)O[C@@H]3CO,inactive,
CCCCC(CC)COC(=O)c1ccc(O)cc1 (stereo not given),,0.91 µM (active)
CCCCCC(C=O)=Cc1ccccc1,inactive,
CC(C)c1ccccc1O,inactive,
CC(=O)O[C@H]1C[C@@H]2CC[C@@]1(C)C2(C)C,inactive,
COc1ccccc1N=Nc1c(S(=O)(=O)O)cc2cc(S(=O)(=O)O)cc(NC(C)=O)c2c1O,inactive,
CCc1ccc(O)cc1,inactive,
CCCCCCCCCCCCCCN(CCO)CCO,inactive,
CCCC(=O)OC(C)(C)Cc1ccccc1,inactive,
O=C(c1ccccc1)C(O)c1ccccc1 (stereo not given),inactive,
